Measurements from the supplement of paper PMC6555819.

Tests used:
Assay in all cases: PBM binding z-score (relative to random genomic background probes); higher = stronger binding; sequences stand for … in GC…GCGATTGACAGCGTAGAATGAAGG
[1] = system: FXR:RXRa (NR concentration 270 nM, RXRa partner concentration 90 nM)
In short: (§1)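 Regression normalization was applied to scanned fluorescence from custom Agilent 4×180K protein-binding microarrays. Before scanning, arrays were incubated 1 h with ligand-free nuclear receptor dimers, and binding was detected with antibodies against each partner (one per run). Binding z-scores use the random background probes as reference.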

[2] = system: LXRa:RXRa (NR concentration 270 nM, RXRa partner concentration 90 nM)
In short: as §1

[3] = system: LXRa homodimer (NR concentration 270 nM)
In short: as §1

[4] = system: LXRb:RXRa (NR concentration 270 nM, RXRa partner concentration 90 nM)
In short: as §1

[5] = system: LXRb homodimer (NR concentration 270 nM)
In short: as §1

[6] = system: PPARa:RXRa (NR concentration 270 nM, RXRa partner concentration 90 nM)
In short: as §1

[7] = system: PPARg:RXRa (NR concentration 180 nM, RXRa partner concentration 90 nM)
In short: as §1

[8] = system: PPARg:RXRa 270nM:90nM, anti-RXR (NR concentration 270 nM, RXRa partner concentration 90 nM)
In short: as §1

[9] = system: PPARg:RXRa 30nM:10nM, anti-RXR (NR concentration 30 nM, RXRa partner concentration 10 nM)
In short: as §1

[10] = system: PPARg:RXRa 90nM:30nM, anti-RXR (NR concentration 90 nM, RXRa partner concentration 30 nM)
In short: as §1

[11] = system: PPARg:RXRa DBDmut IVT, anti-RXR (DBD mutation: RXRa K156A/R161A, NR concentration 270 nM, RXRa partner concentration 90 nM)
In short: as §1

[12] = system: PPARg:RXRa IVT, anti-PPARg (NR concentration 270 nM, RXRa partner concentration 90 nM)
In short: as §1

[13] = system: PPARg DBDmut:RXRa IVT, anti-PPARg (DBD mutation: PPARg1 K132A/R137A, NR concentration 270 nM, RXRa partner concentration 90 nM)
In short: as §1

[14] = system: PPARg DBDmut IVT, anti-PPARg (DBD mutation: PPARg1 K132A/R137A, NR concentration 270 nM)
In short: as §1

[15] = system: PPARg homodimer (NR concentration 180 nM)
In short: as §1

[16] = system: PXR:RXRa (NR concentration 270 nM, RXRa partner concentration 90 nM)
In short: as §1

[17] = system: PXR homodimer (NR concentration 270 nM)
In short: as §1

[18] = system: RARa:RXR (NR concentration 270 nM, RXRa partner concentration 90 nM)
In short: as §1

[19] = system: RARa homodimer (NR concentration 270 nM)
In short: as §1

[20] = system: RARb:RXRa (NR concentration 270 nM, RXRa partner concentration 90 nM)
In short: as §1

Sequence | PBM binding z-score [1] | PBM binding z-score [2] | PBM binding z-score [3] | PBM binding z-score [4] | PBM binding z-score [5] | PBM binding z-score [6] | PBM binding z-score [7] | PBM binding z-score [8] | PBM binding z-score [9] | PBM binding z-score [10] | PBM binding z-score [11] | PBM binding z-score [12] | PBM binding z-score [13] | PBM binding z-score [14] | PBM binding z-score [15] | PBM binding z-score [16] | PBM binding z-score [17] | PBM binding z-score [18] | PBM binding z-score [19] | PBM binding z-score [20]
ACTACCAGGCCAAGGGTCACTCAAGATTAGTCCG | 2.84 | 3.11 | 0.63 | 3.41 | 0.443 | 5.06 | 8.68 | 7.51 | 6.65 | 7.73 | 1.41 | 4.54 | 0.921 | -0.0701 | 2.3 | 3.38 | 0.474 | 4.11 | 1.31 | 3.78
GCTATTAGTCGAAAGGGCAACCGAATGATTCTCG | 0.296 | 0.236 | 0.214 | 0.479 | -0.262 | 1.74 | 2.25 | 4.04 | 2.32 | 3.76 | 0.549 | 0.458 | 0.65 | 0.0546 | 0.852 | 0.446 | -0.0421 | 0.942 | 0.125 | 2.07
AGAATGAGGTTATTAAAATCAGGGAATTGCGGTC | 1.11 | 1.04 | 0.0738 | 1.21 | 0.192 | 2.3 | 1.02 | 1.43 | 0.509 | 0.902 | 3.19 | 2.38 | 0.973 | 0.541 | 0.649 | 1.13 | 0.34 | 1.44 | 0.843 | 1.25
GCCACTGGGGCAAAGCAGGTTACCATAAGGTTGG | 0.159 | 0.154 | -0.633 | -0.0213 | -0.866 | 1.67 | 2.09 | 2.57 | 0.133 | 1.47 | 5.67 | 5.29 | 0.444 | -0.613 | 0.322 | 0.224 | -0.707 | 1.06 | -0.774 | 1.01
ACAGACAAGTGAGTGAAGGTAACTCAGCTGGACG | -0.054 | -0.258 | -0.475 | -0.57 | -0.342 | -0.314 | 0.674 | -0.0179 | -0.202 | -0.0069 | -0.268 | -0.138 | 0.174 | 0.39 | -0.0501 | -0.521 | -0.267 | -0.183 | -0.707 | -0.0703
GCTGCTAGGTCAGGTTGGTCAGCGAACGGGTACG | 1.22 | 0.707 | -0.269 | 0.492 | -0.499 | 1.3 | 0.347 | 0.793 | -0.213 | 0.414 | 2.7 | 2.09 | 0.222 | -1.25 | 0.933 | 0.281 | -0.36 | 0.76 | -0.581 | 3.31
ATCGACAGGTCGAAGGTGAGTATACCCACCCGAA | 0.612 | 0.709 | -0.323 | 0.59 | -0.341 | 2.27 | 2.57 | 2.71 | 1.04 | 2.75 | -0.979 | 1.09 | 0.369 | -0.333 | 0.63 | 0.914 | -0.44 | 1.5 | -0.439 | 1.64
TCAGACAGGTGAAGCTAACTCAGGTACGCAGTCG | 0.462 | 0.31 | -0.268 | 0.231 | -0.92 | 0.744 | 0.519 | 1.5 | 3.44 | 2.75 | 2.31 | 0.713 | 0.0407 | -0.303 | 0.616 | 0.0875 | 0.111 | 0.285 | 0.225 | 0.749
AGTCAATGTTCATCTAGGTAACGTAAGATATGCT | -0.0895 | -0.35 | -0.229 | -0.0742 | -0.311 | 0.296 | 0.881 | -0.0872 | -0.0799 | -0.00272 | 0.56 | 1.85 | 1.15 | 0.949 | -0.656 | -0.196 | 0.00127 | -0.13 | 0.181 | 0.152
CCGACTGGGGCATTAGGTTACCATAAGCCAGCCC | -0.253 | 0.617 | -0.377 | 0.144 | -1.38 | 1.12 | 2.09 | 2.4 | 0.389 | 1.44 | 4.18 | 4.74 | 1.31 | -0.339 | 0.243 | -0.496 | -0.542 | 0.173 | -0.742 | 0.848
ATCGAAAGGTTGTGAGGTGAGTATACAGAAAGGC | 0.714 | 0.605 | -0.189 | 0.771 | 0.139 | 1.68 | 0.892 | 0.732 | 0.508 | 0.523 | -0.125 | 0.638 | 0.845 | 0.495 | 0.431 | 0.336 | 0.498 | 1.15 | 0.35 | 1.45
CCAGACAGGTGGGAAGGTAACTCAGCCTCGATTA | -0.208 | -0.246 | 0.289 | 0.0174 | -0.794 | 0.0187 | 0.131 | -0.544 | -0.249 | -0.529 | -0.289 | -0.383 | -0.344 | -0.717 | 0.689 | -0.359 | 0.0826 | -0.164 | 0.496 | -0.0117
CATACTGGGCCAAAGGTCATTGATTCCAATGCTC | 5.32 | 5.39 | 4.2 | 5.17 | 1.29 | 6.71 | 11.9 | 10.1 | 10.1 | 11.1 | 4.86 | 6.31 | 1.88 | 1.07 | 3.77 | 5.52 | 1.72 | 6.32 | 1.82 | 4.71
CGAACTAGGTCATTGACGGGACAGTGAATAGTAA | 4.27 | 2.52 | 0.242 | 1.81 | -0.0446 | 4.64 | 7.48 | 6.38 | 3.39 | 5.82 | 8.12 | 8.13 | 2.44 | 0.8 | 1.5 | 1.15 | 0.012 | 1.98 | 0.192 | 3.63
